In the library only some 4% were active in any assay of this set; here they are far more common.
CF NFkB block: inhibitors of cystic fibrosis induced NF-kB; KKLEB NF-kB-GFP reporter, PAF-induced, GFP fluorescence overnight; AID 588850; 360,000 tested, 0.86% active; inhibition, % at 5 µM;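 active means at least 50% inhibition at 5 µM, scaled per plate between neutral and stimulator controls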;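 further: PAF is a Pseudomonas aeruginosa culture filtrate used as stimulus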
TROY NFkB inh: TROY signaling inhibition; inhibition, % at 10 µM; AID 1347056; 360,000 tested, 0.98% active; Q293 LMP1-TROYcd NF-kB luciferase reporter, 4 h;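 active means compounds whose plate-normalised and pattern-corrected inhibition of the luciferase reporter signal at the single screening dose is 50% or more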
HIF-2a block: inhibitors of HIF-2a; AID 624352; 786-0 RCC cells HIF-2a reporter, luciferase luminescence, overnight; 360,000 tested, 0.72% active; inhibition, % at 18.8 µM;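 active means inhibition of the luminescence signal of 40% or more relative to plate controls, in a single-dose primary screen at 18.75 µM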
Peg3 prom inh: reduces Peg3 promoter-driven luciferase expression in HeLa | HeLa PEG-Prom luciferase reporter, luminescence, overnight | inhibition, % at 20 µM | 360,000 tested, 1.7% active | AID 588405;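 active means inhibition of at least 50% at 20 µM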
TWEAK Fn14 block: inhibitors of TWEAK-Fn14 interaction signaling; TWEAK-stimulated Fn14 reporter cells, luciferase luminescence, 8 h; inhibition, % at 10 µM; 360,000 tested, 2% active; AID 1159606; in the data active means inhibition above about 50%
KKLEB tox: reduces viability of KKLEB cystic fibrosis airway cells; KKLEB CF airway cells viability, ATPlite luminescence, overnight; stronger effect = lower value; cells stimulated with P. aeruginosa culture filtrate; activity change (cytotoxicity), % at 5 µM; 360,000 tested, 0.36% active; AID 602141;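 active means corrected activity change at or below -50% at 5 µM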
Mdm2-MdmX confirm: Mdm2/MdmX (human) interaction inhibition, confirmed | AID 504601 | shares compounds with HIF-2a block | SaOS-2 split-luciferase Mdm2/MdmX complementation, luminescence | inhibition, % at 8 µM | 740 tested, 99% active;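 active means mean inhibition of the luminescence signal across two replicates at or above 26 percent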
HIF-2a inh conf: confirmation of HIF-2a inhibitors. shares compounds with HIF-2a block. 786-0 RCC cells, HIF-2a luciferase reporter luminescence, overnight. inhibition, % at 18.8 µM. 1,800 tested, 56% active. AID 651580;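 active means mean inhibition across four replicates of at least 40 percent at the single tested concentration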
HIF-1a counter: HIF-1a inhibition counter-screen for HIF-2a hits. shares compounds with HIF-2a block. MiaPaCa-2 HIF-1a luciferase reporter, desferoxamine, overnight. inhibition, % at 18.8 µM. 1,800 tested, 72% active;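 active means mean inhibition of the reporter signal across four replicates at the single tested dose of 50% or more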
Hits are given with their value.

How did Cc1nc(C)c(C(=O)Nc2ncc([N+](=O)[O-])s2)o1 do in these assays?
CF NFkB block: inactive; TROY NFkB inh: inactive; HIF-2a block: 56; Peg3 prom inh: inactive; TWEAK Fn14 block: 85; KKLEB tox: inactive; HIF-2a inh conf: 59; HIF-1a counter: inactive

What do the screens show for `CCN(CC)S(=O)(=O)c1cc([N+](=O)[O-])ccc1NNC(=O)Nc1ccc(Cl)c(Cl)c1`?
CF NFkB block: inactive; TROY NFkB inh: 53.6; HIF-2a block: inactive; Peg3 prom inh: inactive; TWEAK Fn14 block: 59.0; KKLEB tox: inactive; Mdm2-MdmX confirm: 93.7

How did CC1=C(C(=O)N(C)C)CC(CC(=O)NCc2cccc3ccccc23)C(=O)N1CCC1=CCCCC1 (configuration not stated) do in these assays?
CF NFkB block: inactive; TROY NFkB inh: inactive; HIF-2a block: inactive; Peg3 prom inh: inactive; TWEAK Fn14 block: inactive; KKLEB tox: inactive

How did COC(=O)[C@@]12CCCN1[C@H](c1ccc(-c3ccc(OC)cc3)cc1)[C@@H]1C(=O)N(C)C(=O)[C@@H]12 do in these assays?
CF NFkB block: inactive; TROY NFkB inh: inactive; HIF-2a block: inactive; Peg3 prom inh: inactive; TWEAK Fn14 block: inactive; KKLEB tox: inactive

What do the screens show for `Cc1cccc(C)c1OCC(=O)NNC(=S)NC(=O)C1CC1`?
CF NFkB block: inactive; TROY NFkB inh: inactive; HIF-2a block: inactive; Peg3 prom inh: inactive; TWEAK Fn14 block: inactive; KKLEB tox: inactive

How did Oc1[nH]c2ccccc2c1N=Nc1ccccc1Cl do in these assays?
CF NFkB block: inactive; TROY NFkB inh: inactive; HIF-2a block: inactive; Peg3 prom inh: inactive; TWEAK Fn14 block: inactive; KKLEB tox: inactive

What do the screens show for `CCOC(=O)CNC(=O)CSc1ncnc2c1cnn2Cc1ccccc1`?
CF NFkB block: inactive; TROY NFkB inh: inactive; HIF-2a block: 48; Peg3 prom inh: inactive; TWEAK Fn14 block: inactive; KKLEB tox: inactive; HIF-2a inh conf: inactive; HIF-1a counter: inactive

How did Nn1c(SCC(=O)Nc2ccccc2Oc2ccccc2)nnc1C1CC1 do in these assays?
CF NFkB block: inactive; TROY NFkB inh: inactive; HIF-2a block: inactive; Peg3 prom inh: inactive; TWEAK Fn14 block: inactive; KKLEB tox: inactive

How did CCC(=O)OCCNc1cc(Sc2nccn2C)c2nonc2c1[N+](=O)[O-] do in these assays?
CF NFkB block: 89; TROY NFkB inh: inactive; HIF-2a block: 91; Peg3 prom inh: 105; TWEAK Fn14 block: inactive; KKLEB tox: -78; HIF-2a inh conf: 80; HIF-1a counter: 105

How did Oc1ccccc1CNc1ccc(Br)cn1 do in these assays?
CF NFkB block: inactive; TROY NFkB inh: inactive; HIF-2a block: inactive; Peg3 prom inh: inactive; TWEAK Fn14 block: 89.5; KKLEB tox: inactive; Mdm2-MdmX confirm: 31.5

How did CCOC(=O)COc1c(Br)cc(/C=C2\SC(=O)N(CC(=O)N3CCCC3)C2=O)cc1OC do in these assays?
CF NFkB block: inactive; TROY NFkB inh: inactive; HIF-2a block: 49; Peg3 prom inh: inactive; TWEAK Fn14 block: inactive; KKLEB tox: inactive; HIF-2a inh conf: inactive; HIF-1a counter: inactive

Results for COc1ccc(C(=O)/C=C/C(=O)N(CC(=O)NC2CCCCC2)CC2CCCO2)c(O)c1 (configuration not stated) ?
CF NFkB block: inactive; TROY NFkB inh: 50; HIF-2a block: 94; Peg3 prom inh: 106; TWEAK Fn14 block: 84; KKLEB tox: inactive; HIF-2a inh conf: 99; HIF-1a counter: 107

Results for N#C/C(=C\c1ccc([N+](=O)[O-])o1)c1nc2ccccc2[nH]1 ?
Mdm2-MdmX confirm: 103

Results for O=C(O)c1ccc(NCc2nc3ccccc3n2Cc2ccccc2)cc1 ?
CF NFkB block: inactive; TROY NFkB inh: inactive; HIF-2a block: inactive; Peg3 prom inh: inactive; TWEAK Fn14 block: inactive; KKLEB tox: inactive

Results for CCC(=O)Nc1ccc(NC(=S)NC(=O)c2oc3ccccc3c2C)cc1 ?
CF NFkB block: inactive; TROY NFkB inh: inactive; HIF-2a block: inactive; Peg3 prom inh: inactive; TWEAK Fn14 block: inactive; KKLEB tox: inactive

How did CCCN(CCO)CCCc1ccccc1 do in these assays?
CF NFkB block: inactive; HIF-2a block: inactive; Peg3 prom inh: inactive; TWEAK Fn14 block: inactive; KKLEB tox: inactive

What do the screens show for `O=C(COC(=O)CCCOc1ccc(Cl)cc1Cl)NCc1ccc(F)cc1`?
CF NFkB block: inactive; TROY NFkB inh: inactive; HIF-2a block: 52; Peg3 prom inh: inactive; TWEAK Fn14 block: inactive; KKLEB tox: inactive; HIF-2a inh conf: 46; HIF-1a counter: inactive

Results for COc1ccc(CN2C3CCCC2CC(NC(=O)Nc2ccccc2)C3)cc1 (configuration not stated) ?
CF NFkB block: inactive; TROY NFkB inh: inactive; HIF-2a block: inactive; Peg3 prom inh: inactive; TWEAK Fn14 block: inactive; KKLEB tox: inactive

Results for O=C(/C=C/c1c(F)cccc1Cl)c1ccc(O)cc1 ?
CF NFkB block: inactive; TROY NFkB inh: inactive; HIF-2a block: inactive; Peg3 prom inh: inactive; TWEAK Fn14 block: 61.0; KKLEB tox: inactive; Mdm2-MdmX confirm: 50.3

How did COc1cc2ccccc2cc1C(=O)N(CCN(C)C)c1nc2ccc(C)cc2s1 do in these assays?
CF NFkB block: inactive; TROY NFkB inh: inactive; HIF-2a block: inactive; Peg3 prom inh: inactive; TWEAK Fn14 block: inactive; KKLEB tox: inactive

Results for O=C1c2ccccc2C(c2nnnn2-c2ccc3c(c2)OCCO3)N1Cc1ccco1 (configuration not stated) ?
TROY NFkB inh: inactive; HIF-2a block: inactive; TWEAK Fn14 block: inactive

How did CCOC(=O)c1cc([N+](=O)[O-])cc([N+](=O)[O-])c1Sc1ncnc2nc[nH]c12 do in these assays?
CF NFkB block: inactive; TROY NFkB inh: inactive; HIF-2a block: 83; Peg3 prom inh: 98; TWEAK Fn14 block: inactive; KKLEB tox: inactive; HIF-2a inh conf: 61; HIF-1a counter: 107

Results for Cc1cc(NC(=O)COc2ccc3ccccc3c2Br)no1 ?
CF NFkB block: inactive; TROY NFkB inh: inactive; HIF-2a block: inactive; Peg3 prom inh: inactive; TWEAK Fn14 block: inactive; KKLEB tox: inactive

How did CCNC(=O)NC(=O)C(C)OC(=O)CCCSc1nc2ccccc2s1 (configuration not stated) do in these assays?
CF NFkB block: inactive; TROY NFkB inh: inactive; HIF-2a block: 68.4; Peg3 prom inh: inactive; TWEAK Fn14 block: 59.3; KKLEB tox: inactive; HIF-2a inh conf: 86.2; HIF-1a counter: 68.4

Compound activity: PubChem BioAssay, Sanford-Burnham Center for Chemical Genomics
